Lassa entry inh: qHTS for Inhibitors of binding or entry into cells for Lassa Virus; Lassa virus pseudotype entry inhibition, cell reporter; hit rate 1.2% among 300,000; Potency, µM (titrated, usually from 37.9 µM), for the others: top-dose activity change, negative = inhibition, usual class: inhibitors; AID 540256, 2011; calls by dose curve; tested in HEK293 cells; note: potency is the fitted concentration of half-maximal effect; % is set by controls: 0 for no effect and ±100 for the full control effect; nearly all actives have a fitted effect of over 50% in size
CHX counter: Cycloheximide Counterscreen for Small Molecule Inhibitors of Shiga Toxin; cell reporter, cycloheximide protein synthesis inhibition counterscreen; max response, %; hit rate 12% among 300,000; AID 2314, 2010; in the data active = max response mostly above about 13%, no sharp cut-off; inactive = mostly below about 14%; note: read at 38.3 µM for the half of the compounds with a filed dose; 0% is about no effect
Marburg entry inh: qHTS for inhibitors of binding or entry into cells for Marburg Virus | Marburg virus pseudotyped entry inhibition, cell reporter | Potency, µM (top dose mostly 37.8 µM), inactives show at the highest dose activity change, negative = inhibition, usual class: inhibitors | hit rate 1.8% among 300,000; calls by dose curve; tested in HEK293 cells; note: potency is the fitted concentration of half-maximal effect; % is set by controls: 0 for no effect and ±100 for the full control effect
AMA1-RON2 inh: qHTS for Inhibitors of AMA1-RON; Towards Development of Antimalarial Drug Lead: Primary Screen; Potency, µM (doses to about 58.2 µM), for inactives: top-dose activity change, negative = inhibition, usual class: inhibitors; AlphaScreen AMA1-biotinylated RON2 peptide binding; hit rate 0.2% among 360,000; active = well fitted inhibition curve with a large enough effect; inconclusive = small, poorly fitted or top-dose-only effect; inactive = no such curve, though single readings can be large or run the other way;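 note: potency is the fitted concentration of half-maximal effect; 0% = vehicle wells and -100% = peptide control; nearly all actives have a fitted effect of over 45% in size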
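AMA1 (3D7) with his tag at 25 nM final met compounds first, then biotinylated RON2 peptide at 25 nM; detection used donor plus acceptor beads, 10 µg/mL apiece, read by AlphaScreen after 30 min at room temperature.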
Shiga inhibitor: A qHTS for Small Molecule Inhibitors of Shiga Toxin. Vero cells, Shiga toxin protein synthesis inhibition reporter. inhibition, % at 38.7 µM. hit rate 9.2% among 290,000; in the data active = inhibition mostly above about 28%, no sharp cut-off; inactive = mostly below about 43%; note: 0% is about no effect
An asterisk follows results filed as active; ? = inconclusive; nt = no result given; [ ] = dose if it differs, or a comment. Shown is part of a subset that was picked to be rich in hits.

SMILES | Lassa entry inh | CHX counter | Marburg entry inh | AMA1-RON2 inh | Shiga inhibitor
COc1cc(Oc2nc(C(F)(F)F)nc3ccccc23)ccc1C=O | nt | 1 | nt | -6% | -7
CCOc1ccc(NC(=O)CCNC(=O)c2ccco2)cc1 | -18% | 19* | 13% | 6% | 14
O=C(COC(=O)c1cccc(S(=O)(=O)N2CCOCC2)c1)NC1CCCCC1 | nt | nt | nt | -9% | nt
COc1cccc(NC(=O)Nc2cc(C(=O)O)ccc2C)c1 | 27%[46.1 µM] | -3 | 0%[46.1 µM] | 2% | -4
O=C(c1coc(=O)c(Br)c1)N1CCCc2ccccc21 | -14% | 40* | 14% | ? | 74*
Cc1oc(-c2ccccc2)nc1Cn1cccc1C1=NC(c2ccccc2)CO1 (stereo not drawn) | ? | -2 | 20µM* | ? | -3
O=C(NNC(=O)C12CC3CC(CC(C3)C1)C2)c1cccc(O)c1 | 2% | 2 | 11%[46.1 µM] | 19% | 26
CC1(C(=O)NS(C)(=O)=O)CCN1C(=O)C/C=C/c1ccccc1 (stereo not drawn) | nt | nt | nt | -5% | nt
Cc1c(C(C)(C)O)[nH]c2ccc(C(F)(F)F)cc12 | nt | 8.6* | nt | -13% | 17
CN1CCN(C(=O)/C=C/c2ccc(Cl)cc2)CC1 | 12% | 24* | ? | 1% | 33
Cc1ccc(C(=O)Nc2nc(C)c(C)s2)o1 | ? | 35* | ? | -6% | 62*
O=c1cc(CN(Cc2ccccc2)Cc2ccccc2)c2ccccc2o1 | nt | nt | nt | 19% | nt
Cc1ccc(-n2nc3ccc(NC(=O)/C=C/c4ccco4)cc3n2)cc1 | -6% | 22* | -16% | -3% | 74*
CCOC(=O)C1CCCN(S(=O)(=O)CCNC(=O)c2cccc(OC)c2)C1 (stereo not drawn) | ? | nt | ? | 24% | nt
CCCN1CN=C(Nc2nc3ccccc3o2)NC1 | 14% | 32* | 20%[46.1 µM] | 11% | 130*
CC(=O)Nc1cc(C)c2nc(NC(C)=O)sc2c1 | 9% | 30* | 19% | 2% | 60*
CC(=O)NC(c1ccc(F)c(F)c1)c1nc(-c2cnc3ccccc3c2)cs1 (stereo not drawn) | nt | nt | nt | -1% | nt
NC(=O)COc1ccc(NC(=O)OCc2ccccc2)cc1 | 29% | 24* | 7% | 6% | 36*
Cn1cnc([N+](=O)[O-])c1Sc1nc(N)nc2c1ncn2C1CC(O)C(CO)O1 (stereo not drawn) | ? | nt | ? | 6% | nt
Cc1ccc(C(=O)Nc2nc3ccccc3c(=O)s2)cc1 | -21% | 43* | -21% | -2% | 101*
COc1ccc(CCNC(=O)C2CCN(C(=O)c3ccc([N+](=O)[O-])cc3)CC2)cc1 | 11% | -4 | 2% | -14% | -3
N/C(=N\OC(=O)c1ccc(Cl)cc1)c1[nH]ncc1Br | nt | 64* | nt | 71% | 95*
COc1ccc(/C=C/C(=O)NCCCc2ccccc2)cc1 | 25% | 0 | 21% | -6% | -2
Cc1ccc(-c2ccc(SCC(=O)NCC3CCCO3)nn2)cc1 (stereo not drawn) | -12% | 16 | 3%[46.1 µM] | -3% | 36
COc1ccc(C(=O)C=Cc2ccc(OCc3ccccc3)c(OC)c2)cc1OC | nt | nt | nt | -6% | nt
SMILES | Lassa entry inh | CHX counter | Marburg entry inh | AMA1-RON2 inh | Shiga inhibitor
CC(OC(=O)c1nc(Cl)ccc1Cl)C(=O)Nc1ccccc1F (stereo not drawn) | 1% | nt | -20%[46.1 µM] | -1% | nt
CN(C)c1ccc(S(=O)(=O)N2CCC(Cc3ccccc3)CC2)cn1 | nt | nt | nt | -1% | nt
O=C(O)c1ccc(COc2ccc(CO)cc2Cl)cc1 | -27% | 29* | ? | 2% | 72*
NC(=O)C1CC(=O)N(c2ccc(OCC(=O)N3CCCC3)cc2)C1 (stereo not drawn) | -8% | nt | 7%[46.1 µM] | -17% | nt
CC(OC(=O)c1nc(Cl)ccc1Cl)C(=O)NCc1ccccc1 (stereo not drawn) | nt | nt | nt | 0% | nt
Clc1ccc(OCc2nc(-c3ccncc3)no2)c(Br)c1 | -17% | 40* | ? | 14% | 71*
CS(=O)(=O)N1CCC(Oc2cccc(C(=O)NCCCOc3cccnc3)c2)CC1 | -1% | 2 | -4% | 8% | 2
